Rango release inh: inhibition of RanGTP-driven Rango-importin beta dissociation; Biochemical FRET Rango-importin beta, RanGTP-induced dissociation; actives 0.071% (n = 340,000); O95149+P62826; Potency, µM (top dose mostly 46.1 µM), inactives show at the highest dose activity change, negative = inhibition; calls by dose curve; note: potency is the fitted concentration of half-maximal effect; % of control where 0% means no effect; nearly all actives have a fitted effect of over 45% in size
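Two FRET readings bracket the reaction: one 5 min after compound meets Rango–importin beta, another 45 min after RanGTP-RCC1 (0.6 uM Ran, 0.2 uM RCC1, 2 mM GTP) is added. Only the second defines inhibition.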
Rango-impB inh: Rango-importin beta binding inhibition. Rango CFP/YFP FRET sensor + importin beta, 45 min. actives 0.031% (n = 340,000). Potency, µM (series often up to 92.2 µM), for inactives: at the highest dose inhibition of complex formation; calls by dose curve;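 note: potency is the fitted concentration of half-maximal effect; 0% = DMSO wells and 100% = buffer wells lacking importin beta; nearly all actives have a fitted effect of over 15% in size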
Target sequence (Q14974 whole entry, looked up): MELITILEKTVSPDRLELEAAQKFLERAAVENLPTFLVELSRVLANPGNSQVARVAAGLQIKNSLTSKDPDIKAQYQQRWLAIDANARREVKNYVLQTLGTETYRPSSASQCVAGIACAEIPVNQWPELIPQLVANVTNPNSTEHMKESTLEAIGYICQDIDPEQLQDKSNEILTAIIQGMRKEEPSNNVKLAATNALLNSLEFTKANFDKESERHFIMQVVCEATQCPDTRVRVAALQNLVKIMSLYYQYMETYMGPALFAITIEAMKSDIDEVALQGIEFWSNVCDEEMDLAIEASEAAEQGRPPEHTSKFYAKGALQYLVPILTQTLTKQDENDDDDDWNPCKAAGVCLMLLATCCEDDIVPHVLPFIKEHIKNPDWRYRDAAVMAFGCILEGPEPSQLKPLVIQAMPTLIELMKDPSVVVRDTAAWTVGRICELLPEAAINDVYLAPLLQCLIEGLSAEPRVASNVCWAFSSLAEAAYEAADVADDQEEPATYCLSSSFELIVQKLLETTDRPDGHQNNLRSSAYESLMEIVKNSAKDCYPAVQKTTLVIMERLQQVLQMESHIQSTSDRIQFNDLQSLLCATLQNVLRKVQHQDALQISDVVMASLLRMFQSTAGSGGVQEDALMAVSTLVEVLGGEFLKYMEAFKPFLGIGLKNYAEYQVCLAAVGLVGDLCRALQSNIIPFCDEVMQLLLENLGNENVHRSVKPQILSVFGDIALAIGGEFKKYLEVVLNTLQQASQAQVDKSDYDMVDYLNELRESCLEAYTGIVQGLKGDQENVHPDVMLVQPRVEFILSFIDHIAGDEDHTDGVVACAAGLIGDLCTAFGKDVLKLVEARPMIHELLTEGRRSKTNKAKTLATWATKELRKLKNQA
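FRET biosensor Rango (snurportin 1 IBB between N-terminal EYFP and C-terminal Cerulean), 50 nM in PBS/1 mM DTT/0.02% Tween-20/0.1% BSA, preincubated 5 min RT with compound; 0.125 microM importin beta added, 45 min RT, CFP/YFP FRET ratio read.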
KAT2A inh: inhibitors of human GCN5L2 histone acetyltransferase; Q92830; GCN5L2 HAT assay, ThioGlo1 CoA-SH fluorescence; Potency, µM (series often up to 58.9 µM), inactives show top-dose activity change, negative = inhibition, hits mostly inhibitors; actives 0.21% (n = 390,000); AID 504327; note: potency is the fitted concentration of half-maximal effect; % is set by controls: 0 for no effect and ±100 for the full control effect
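Compounds, pin-transferred from DMSO stocks, meet 20nM GCN5L2 for 15 min before the reaction begins with H3(1-25) peptide (75uM) and acetyl-CoA (70uM). Thiol-reactive ThioGlo1 reports CoA release over 20 min at room temperature.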
PLK1 PBD inh: blocks phosphopeptide binding to human PLK1 polo-box domain; Plk1 PBD binding of FITC phosphopeptide, fluorescence polarization; AID 720504; Potency, µM, for inactives: max response, negative = inhibition, usual class: inhibitors; actives 2.8% (n = 360,000); P53350; note: potency is the fitted concentration of half-maximal effect; series mostly up to about 57 µM; % is set by controls: 0 for no effect and ±100 for the full control effect; nearly all actives have a fitted effect of over 65% in size
VDR inhibitor: vitamin D3 receptor (human) inhibition; P11473; VDR-SRC2-3 peptide fluorescence polarization, 2 h; Potency, µM, for the others: max response, negative = inhibition, actives largely listed as inhibitors; actives 0.93% (n = 400,000); note: potency is the fitted concentration of half-maximal effect; % is set by controls: 0 for no effect and ±100 for the full control effect
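Two reagent solutions held at 4 deg C in the dark were dispensed, compounds pinned at 23 nl, and the mixture incubated 2 h at room temperature. Read-out: fluorescence polarization of VDR–SRC2-3 peptide binding.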
PI5P4Ka inh: blocks human PI5P4K alpha kinase activity | actives 1.2% (n = 330,000) | AID 652105 | PI5P4Kalpha enzyme, ADP-Glo luminescence, 60 min; stronger effect = lower value | P48426 | max response, %; active = max response of -50% or lower; inconclusive = between -30% and -50%; inactive = -30% or higher; note: value at the top dose of about 77 µM; % is set by controls: 0 for no effect and ±100 for the full control effect
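qHTS, 1536-well: enzyme/substrate mix, compound by pin tool, 5 microM ATP final; RT 60 min; ADP-Glo reagents 1 (45 min) then 2 (30 min); luminescence.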
* hit, by the source's call; ? = inconclusive; / = no result shown; [ ] = another dose, or the depositor's remark. Shown are actives, neighbours in structure and some others; about 3.6% of the full set was active somewhere. Unless noted, calls come from the whole dose curve; as a rule, active = well fitted curve in the direction sought with a large enough effect; inconclusive = small, poorly fitted or top-dose-only effect, or another doubt; inactive = no such curve, though single readings can be large; an effect the other way counts as inactive or inconclusive.

SMILES | Rango release inh | Rango-impB inh | KAT2A inh | PLK1 PBD inh | VDR inhibitor | PI5P4Ka inh
C[C@@H]1CCC2[C@](C)(CO)[C@@H](O)CC[C@]2(C)[C@@]12CCC(CO)(CCO)O2 (stereo partly drawn) | 4.4% | -0.4% | 0.4% | 26.7µM* | 1.9% | 0.8
CC(C)CCN1C(=O)c2cccc3c(N)ccc(c23)C1=O | ? | ? | / | 5.32µM* | -5.8% | 8.6
CC(=O)Nc1ccc(SCC(=O)c2ccc(Br)s2)cc1 | -3.1% | -3.6% | -20.5% | 4.74µM* | ? | -23.9
CCOC(=O)c1c(NC(=O)c2cc(-c3ccc(Cl)s3)nc3ccccc23)sc(C(N)=O)c1C | -0.7% | 0.6% | 34.4% | -10.3% | 3.1% | -28.7
C/C(=N\NC(=O)c1ccc(CN2CCc3ccccc3C2)cc1)c1ccccc1O | ? | ? | -12.3% | -1.6% | 8.3% | -87.1*
CC1(C)Cc2c(sc(NC(=O)C(=O)N3CCCC3)c2C(N)=O)CO1 | 2.1% | -2.9% | -5.3% | 23.8µM* | -12.7% | -7.6
COc1ccccc1NC(=O)CN1C(=O)COc2ccc(S(=O)(=O)N3CCCCCC3)cc21 | 7.7% | -3.1% | -15.8% | 29.9µM* | -16.8% | -10.4
CN(C)c1ccc(C2Nc3cccc4cccc(c34)N2)cc1 | 11.1% | 1.7% | -2.9% | -14.7% | 24.9% | -9.6
O=C(N/N=C/c1ccc(O)c(Br)c1)c1cc2c(ccc3ccccc32)o1 | -2.2% | ? | -3.4% | -6.1% | 7.9% | ?
CCCCCn1c(=N)c(S(=O)(=O)c2ccccc2)cc2c(=O)n3cccc(C)c3nc21 | / | / | -1.5% | / | -6.4% | /
N#CC1=C(N)Oc2n[nH]c(-c3ccc(F)cc3)c2C1c1cccnc1 (stereo not drawn) | -6.8% | -3.7% | -2.5%[0.501 µM] | ? | -13.7% | ?
COc1cc(/C=C2\CCCc3c2nc2ccccc2c3C(=O)O)cc([N+](=O)[O-])c1O | 6.6% | 7.8% | -11.8% | -13.7% | -23.9% | -63.6*
CCn1c(=N)c(C(=O)NCC2CCCO2)cc2c(=O)n3cc(C)ccc3nc21 (stereo not drawn) | / | / | -8.2% | / | -0.3% | /
O=C(NC1CCN(C(=S)NCc2ccco2)CC1)NC12CC3CC(CC(C3)C1)C2 | -27.7% | -0.6% | -5.0% | 29.9µM* | 10.1% | /
COC(=O)c1ccccc1Nc1cc(C)nc2nc(C)nn12 | -27.2% | 6.8% | -1.9% | 21.2µM* | ? | -5.7
Cc1ccc(-c2cn(-c3ccc(Cl)cc3)c(S(=O)(=O)CC(=O)Nc3ccccc3)n2)cc1 | / | / | -10.0% | / | 11.6% | /
CCN(C(=O)Cn1c(=O)oc2ccccc21)c1cccc(C)c1 | -8.4% | -0.2% | 1.8% | 26.7µM* | -27.0% | -8.8
Cc1ccc(-c2csc3nc(CN(C)Cc4ccccc4)[nH]c(=O)c23)cc1 | -11.3% | ? | -12.6% | 0.5% | 5.2% | -6.3
C=CCn1cccc(C(=O)Nc2ccc(OCC)cc2)c1=O | 8.0% | -0.9% | -10.3% | 23.8µM* | -12.4% | ?
N#C/C(=C(/O)CSc1nnc(Cc2cccs2)n1C1CCCCC1)c1nc2ccccc2[nH]1 | -0.3% | 0.9% | -14.5% | -20.7% | 23.1% | -64.5*
Cn1c(/C=C/c2ccccc2)nc2ccccc21 | 18.9% | 0.0% | -4.9% | -3.0% | -7.6% | ?
Cc1ccc(NC(=O)c2cc(NC(=O)c3ccco3)ccc2N2CCOCC2)cc1 | 7.2% | 0.1% | -8.3% | -3.6% | 0.4% | -4.8
COC(=O)c1ccccc1NC(=O)Cn1c(=O)n(CCCC(=O)NCc2ccccc2OC)c(=O)c2ccccc21 | / | / | -1.2% | / | 5.5% | /
CC(=O)N1CCc2c(sc3c2c(=O)n(-c2ccccc2)c(=O)n3Cc2cccc(C(F)(F)F)c2)C1 | / | / | -1.2% | / | -14.2% | /
COc1ccc(C(c2c(C)[nH][nH]c2=O)c2c(C)[nH][nH]c2=O)cc1Br | 1.4% | 3.6% | -8.0% | 23.8µM* | ? | -0.1
SMILES | Rango release inh | Rango-impB inh | KAT2A inh | PLK1 PBD inh | VDR inhibitor | PI5P4Ka inh
CCCS(=O)(=O)N1CC(=O)N(c2ccccc2F)C(C)(C(=O)NC2CCCCCC2)C1 (stereo not drawn) | / | / | -6.8% | / | 8.1% | /
COc1cccc(NC(=O)Nc2cc(C(=O)NC(C)C)ccc2N2CC3CC(C2)c2cccc(=O)n2C3)c1 (stereo not drawn) | -4.7% | 2.9% | -13.4% | 3.77µM* | -23.7% | -14.3
CCCCOc1ccc(C(=O)Nc2cc(-c3cn4cccnc4n3)ccc2OC)cc1 | / | / | -3.0% | / | -5.4% | /
Cc1ccccc1N1CCN(C(=S)c2ccccc2)CC1 | -19.0% | -0.7% | 0.8% | -5.6% | -17.5% | -1.5
Cc1cc(Cl)c(O)c(-n2nc3ccccc3n2)c1 | 15.0% | -2.7% | -3.9% | 23.8µM* | -25.1% | 2.6
CCCC1(c2ccccc2)NC(=O)N(CC(=O)N(C)Cc2c(F)cccc2Cl)C1=O (stereo not drawn) | -0.5% | -7.0% | -3.1% | 23.8µM* | ? | 0.6
CCOC(=O)C1=C(C)N(CCCC(=O)O)C(=O)NC1c1ccccc1Cl (stereo not drawn) | 12.3% | -4.7% | / | -10.4% | 1.4% | -88.5*
COc1cc2c(cc1OC)C(C(C(=O)N(CCc1ccc(OC)c(OC)c1OC)CCc1ccc(OC)c(OC)c1OC)c1ccccc1)=NCC2 (stereo not drawn) | / | / | -26.1% | / | 9.0% | /
Cc1nc2nc(CCNS(=O)(=O)c3ccc(Cl)cc3)cn2nc1C | ? | ? | -16.9% | -0.3% | 89.1µM* | -7.6
COc1cccc(C2=NOC(C(=O)Nc3ccccc3SC)C2)c1 (stereo not drawn) | -9.6% | 2.9% | -14.1% | 29.9µM* | -16.6% | 0.6
C=CCN=c1scc(-c2ccco2)n1/N=C/c1ccc(O)c(O)c1O | -11.9% | -0.1% | -25.0% | 7.52µM* | -12.0% | -72.9*
O=C(c1ccc(Br)cc1)N1CCN(Cc2ccccc2)CC1 | 0.1% | -1.1% | -9.1% | -3.6% | 0.7% | 7.1
N=C1C(c2nc(-c3cccc([N+](=O)[O-])c3)cs2)=C(O)CN1NC(=O)c1ccco1 | 8.4% | -3.0% | -6.0% | -29.9% | 13.8% | -55.2*
Cc1ccc(C2CC(=O)N3CN(Cc4ccco4)CSC3=C2C#N)cc1 (stereo not drawn) | -10.7% | ? | -20.1% | 26.7µM* | ? | /
Cc1ccc2c(c1)nc(SCC(O)c1ccc(Br)cc1)n2C (stereo not drawn) | / | / | 0.8% | / | -3.8% | /
COc1cc(CN2CCN(c3ccccc3F)CC2)c([N+](=O)[O-])cc1OC | -4.7% | 2.7% | -7.3% | 26.7µM* | -15.6% | -1.7
